# Structures can show the parent of a compound that is named as a salt. ± gives the standard deviation.
# Assays:
# Jurkat [1] = experiment: mean cell size (FSC-A) relative to DMSO control (fraction of control); higher = larger cells; conditions: 48 h
# Summary of the method: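 Jurkat cells seeded at 600 cells/µl were incubated 1 h, then exposed for 48h to the Enzo Screen-Well FDA Approved Drug Library v2.0 at 25µM in 0.9% (v/v) final DMSO. Drugs that cut counts below 20% of controls were diluted 10-fold and retested, down to 25nM. Cell count and mean cell size (forward scatter area) were read on an Accuri C6 flow cytometer, relative to solvent-only controls. Plates held 6-12 controls; values are means of 3 biological replicates.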
# Jurkat [2] = experiment: cell count relative to DMSO control (fraction of control); higher = more cells (less growth inhibition); conditions: 48 h
SMILES,mean cell size (Jurkat [1]),cell count (Jurkat [2])
N=C(N)N/N=C/c1c(Cl)cccc1Cl [Guanabenz Acetate] (concentration: 25 µM),0.988 ± 0.044,0.34 ± 0.13
CO[C@H]1C[C@@H]2CC[C@@H](C)[C@@](O)(O2)C(=O)C(=O)N2CCCC[C@H]2C(=O)O[C@H]([C@H](C)C[C@@H]2CC[C@@H](OC(=O)C(C)(CO)CO)[C@H](OC)C2)CC(=O)[C@H](C)/C=C(\C)[C@@H](O)[C@@H](OC)C(=O)[C@H](C)C[C@H](C)/C=C/C=C/C=C/1C [Temsirolimus] (concentration: 25 µM),0.686 ± 0.018,0.358 ± 0.15
Nc1ncn([C@H]2C[C@H](O)[C@@H](CO)O2)c(=O)n1 [Decitabine] (concentration: 2.5 µM),1 ± 0.018,0.363 ± 0.035
Oc1ccc(C2CNCCc3c2cc(O)c(O)c3Cl)cc1 (stereo not drawn) [Fenoldopam Mesylate] (concentration: 25 µM),0.886 ± 0.059,0.272 ± 0.13
CNC(=O)c1cnn(-c2nc(N)c3ncn([C@@H]4O[C@H](CO)[C@@H](O)[C@H]4O)c3n2)c1 [Regadenoson] (concentration: 25 µM),0.991 ± 0.035,0.883 ± 0.11
CO[C@H]1O[C@@H]2O[C@@]3(C)CC[C@H]4[C@H](C)CC[C@@H]([C@H]1C)[C@@]24OO3 [Artemether] (concentration: 25 µM),0.912 ± 0.047,0.632 ± 0.0091
CCC(=O)OC(OP(=O)(CCCCc1ccccc1)CC(=O)N1C[C@H](C2CCCCC2)C[C@H]1C(=O)O)C(C)C (stereo partly drawn) [Fosinopril·Na] (concentration: 25 µM),0.974 ± 0.054,0.562 ± 0.12
CNC(=O)c1cc(Oc2ccc(NC(=O)Nc3ccc(Cl)c(C(F)(F)F)c3)cc2)ccn1 [Sorafenib Tosylate] (concentration: 2.5 µM),0.919 ± 0.022,0.999 ± 0.032
O=NN(CCCl)C(=O)NCCCl [Carmustine] (concentration: 25 µM),1.066 ± 0.0089,0.767 ± 0.014
CCCCc1ncc(/C=C(\Cc2cccs2)C(=O)O)n1Cc1ccc(C(=O)O)cc1 [Eprosartan Mesylate] (concentration: 25 µM),1.01 ± 0.06,0.864 ± 0.071
Cc1nnc(C(C)C)n1C1C[C@H]2CC[C@@H](C1)N2CC[C@H](NC(=O)C1CCC(F)(F)CC1)c1ccccc1 (stereo in doubt) [Maraviroc] (concentration: 25 µM),1 ± 0.044,0.668 ± 0.062
NCCS [Cysteamine·HCl] (concentration: 25 µM),0.957 ± 0.034,0.513 ± 0.13
NC[C@@H]1O[C@H](O[C@H]2[C@@H](O)[C@H](O[C@@H]3[C@@H](O)[C@H](N)C[C@H](N)[C@H]3O[C@H]3O[C@H](CO)[C@@H](O)[C@H](O)[C@H]3N)O[C@@H]2CO)[C@H](N)[C@@H](O)[C@@H]1O [Paromomycin Sulfate] (concentration: 25 µM),0.949 ± 0.012,0.773 ± 0.041
Cn1c(=O)c2c(ncn2CC(O)CO)n(C)c1=O (stereo not drawn) [Dyphylline] (concentration: 25 µM),0.966 ± 0.022,0.81 ± 0.037
Cc1c(OCC(F)(F)F)ccnc1C[S+]([O-])c1nc2ccccc2[nH]1 (stereo not drawn) [Lansoprazole] (concentration: 25 µM),0.927 ± 0.027,0.617 ± 0.01
CO[C@H]1/C=C/O[C@@]2(C)Oc3c(C)c(O)c4c(O)c(c5c(nc6cc(C)ccn65)c4c3C2=O)NC(=O)/C(C)=C\C=C\[C@H](C)[C@H](O)[C@@H](C)[C@@H](O)[C@@H](C)[C@H](OC(C)=O)[C@@H]1C [Rifaximin] (concentration: 25 µM),0.922 ± 0.039,0.4 ± 0.12
CC(C)NCC(O)COc1cccc2[nH]ccc12 (stereo not drawn) [Pindolol] (concentration: 25 µM),0.976 ± 0.065,0.644 ± 0.16
NS(=O)(=O)c1cc2c(cc1C(F)(F)F)NC(Cc1ccccc1)NS2(=O)=O (stereo not drawn) [Bendroflumethiazide] (concentration: 25 µM),0.957 ± 0.041,0.902 ± 0.08
c1cnc2cc3c(cc2n1)[C@@H]1CNC[C@H]3C1 [Varenicline Tartrate] (concentration: 25 µM),1.02 ± 0.038,1.01 ± 0.062
CN(N=O)C(=O)N[C@@H]1[C@@H](O)[C@H](O)[C@@H](CO)O[C@@H]1O [Streptozocin] (concentration: 25 µM),0.939 ± 0.014,0.897 ± 0.034
COc1cc(Cc2cnc(N)nc2N)cc(OC)c1OC [Trimethoprim] (concentration: 25 µM),0.969 ± 0.039,0.457 ± 0.11
C[C@]12CC[C@@H]3c4ccc(O)cc4C[C@@H](CCCCCCCCC[S+]([O-])CCCC(F)(F)C(F)(F)F)[C@H]3[C@@H]1CC[C@@H]2O (stereo partly drawn) [Fulvestrant] (concentration: 25 µM),0.942 ± 0.0098,0.862 ± 0.061
Nc1nc2ccc(OC(F)(F)F)cc2s1 [Riluzole·HCl] (concentration: 2.5 µM),1.01 ± 0.028,0.573 ± 0.029
CC=CC1=C(C(=O)O)N2C(=O)[C@@H](NC(=O)[C@H](N)c3ccc(O)cc3)[C@H]2SC1 [Cefprozil] (concentration: 25 µM),0.951 ± 0.035,1.06 ± 0.035
Nc1ccc(C(=O)O)c(O)c1 [4-Aminosalicylic Acid] (concentration: 25 µM),0.914 ± 0.016,0.844 ± 0.14

SMILES,mean cell size (Jurkat [1]),cell count (Jurkat [2])
Nc1nc(Cl)nc2c1ncn2[C@@H]1O[C@H](CO)[C@@H](O)[C@@H]1F [Clofarabine] (concentration: 25 nM),1.18 ± 0.048,0.26 ± 0.073
COc1c(N2CCNC(C)C2)c(F)cc2c(=O)c(C(=O)O)cn(C3CC3)c12 (stereo not drawn) [Gatifloxacin] (concentration: 25 µM),0.956 ± 0.024,0.661 ± 0.17
Clc1ccccc1C(c1ccccc1)(c1ccccc1)n1ccnc1 [Clotrimazole] (concentration: 25 µM),0.92 ± 0.04,0.591 ± 0.05
C#C[C@]1(O)CC[C@H]2[C@@H]3CCc4cc(O)ccc4[C@H]3CC[C@@]21C [Ethinyl Estradiol] (concentration: 25 µM),1.22 ± 0.075,0.263 ± 0.035
CC(C)(C)NC[C@H](O)COc1nsnc1N1CCOCC1 [(S)-Timolol Maleate] (concentration: 25 µM),0.963 ± 0.034,0.967 ± 0.15
O=C(CCCCCCC(=O)Nc1ccccc1)NO [Vorinostat] (concentration: 250 nM),0.947 ± 0.035,0.71 ± 0.048
CCOc1ccc2ccccc2c1C(=O)N[C@@H]1C(=O)N2[C@@H]1SC(C)(C)[C@@H]2C(=O)O [Nafcillin·Na] (concentration: 25 µM),0.954 ± 0.025,0.569 ± 0.13
CO[C@@]1(NC(=O)Cc2cccs2)C(=O)N2C(C(=O)O)=C(COC(N)=O)CS[C@@H]21 [Cefoxitin·Na] (concentration: 25 µM),0.939 ± 0.031,0.89 ± 0.037
CC[C@H](C)C(=O)O[C@H]1C[C@H](O)C=C2C=C[C@H](C)[C@H](CC[C@@H](O)C[C@@H](O)CC(=O)O)[C@H]21 [Pravastatin·Na] (concentration: 25 µM),1.07 ± 0.028,0.771 ± 0.15
Nc1nc(=O)[nH]cc1F [Flucytosine] (concentration: 25 µM),0.997 ± 0.035,0.919 ± 0.025
COc1cc2nc(N3CCN(C(=O)c4ccco4)CC3)nc(N)c2cc1OC [Prazosin·HCl] (concentration: 2.5 µM),1.03 ± 0.056,0.484 ± 0.18
C[C@]12CCC(=O)C=C1CC[C@@H]1[C@@H]2[C@@H](O)C[C@@]2(C)[C@H]1CC[C@]2(O)C(=O)CO [Hydrocortisone] (concentration: 25 µM),0.9165 ± 0.0081,0.72 ± 0.092
CN(C/C=C/c1ccccc1)Cc1cccc2ccccc12 [Naftifine·HCl] (concentration: 25 µM),0.956 ± 0.028,0.848 ± 0.089
CN(C)CCCN1c2ccccc2CCc2ccc(Cl)cc21 [Clomipramine·HCl] (concentration: 25 µM),0.961 ± 0.035,0.4539 ± 0.0031
CC(=O)Oc1cc2c(s1)CCN(C(C(=O)C1CC1)c1ccccc1F)C2 (stereo not drawn) [Prasugrel] (concentration: 25 µM),1.06 ± 0.023,0.831 ± 0.14
C[C@@H](CN1CC(=O)NC(=O)C1)N1CC(=O)NC(=O)C1 [Dexrazoxane] (concentration: 25 µM),0.9682 ± 0.0057,0.411 ± 0.11
CCc1ccc(CCOc2ccc(CC3SC(=O)NC3=O)cc2)nc1 (stereo not drawn) [Pioglitazone·HCl] (concentration: 25 µM),0.966 ± 0.039,0.906 ± 0.16
CC(C)c1nc(N(C)S(C)(=O)=O)nc(-c2ccc(F)cc2)c1/C=C/[C@@H](O)C[C@@H](O)CC(=O)O [Rosuvastatin Calcium] (concentration: 25 µM),1.19 ± 0.041,0.689 ± 0.065
CC(=O)CCCCn1c(=O)c2c(ncn2C)n(C)c1=O [Pentoxifylline] (concentration: 25 µM),0.977 ± 0.028,1.09 ± 0.12
CC(=O)/N=c1/sc(S(N)(=O)=O)nn1C [Methazolamide] (concentration: 25 µM),1.02 ± 0.035,0.925 ± 0.091
CC(=O)O[C@H]1C(=O)[C@@]2(C)[C@H]([C@H](OC(=O)c3ccccc3)[C@]3(O)C[C@H](OC(=O)[C@H](O)[C@@H](NC(=O)c4ccccc4)c4ccccc4)C(C)=C1C3(C)C)[C@]1(OC(C)=O)CO[C@@H]1C[C@@H]2O [Paclitaxel (Taxol)] (concentration: 25 nM),1.07 ± 0.022,0.4 ± 0.048
COc1ccc(OC)c(C(O)CNC(=O)CN)c1 (stereo not drawn) [Midodrine·HCl] (concentration: 25 µM),0.942 ± 0.065,0.55 ± 0.15
CC1(C)O[C@@H]2C[C@H]3[C@@H]4C[C@H](F)C5=CC(=O)C=C[C@]5(C)[C@@]4(F)[C@@H](O)C[C@]3(C)[C@]2(C(=O)CO)O1 [Fluocinolone Acetonide] (concentration: 25 µM),0.958 ± 0.037,0.55 ± 0.08
O=c1[nH]c(=O)n([C@H]2C[C@H](O)[C@@H](CO)O2)cc1I [Idoxuridine] (concentration: 25 µM),1.05 ± 0.019,0.235 ± 0.062

# Source: the supplement of paper PMC4709259
